# Key:
# Assay in all cases: DAPPL (digital affinity profiling via proximity ligation, sequencing); 10 mM Tris-HCl pH 7.5, 50 mM NaCl, 1 mM DTT, 4% glycerol, room temperature, 30 min; GST-TFs on glutathione beads, 16-mer random dsDNA library, 0.1% formaldehyde crosslink after washing; high values mean tight binding
# FEV = target: T1, FEV (Homo sapiens, UniProt Q99581 1-238); details: protein: recombinant; tags: N-terminal GST; dsDNA, one strand shown
# T1 sequence: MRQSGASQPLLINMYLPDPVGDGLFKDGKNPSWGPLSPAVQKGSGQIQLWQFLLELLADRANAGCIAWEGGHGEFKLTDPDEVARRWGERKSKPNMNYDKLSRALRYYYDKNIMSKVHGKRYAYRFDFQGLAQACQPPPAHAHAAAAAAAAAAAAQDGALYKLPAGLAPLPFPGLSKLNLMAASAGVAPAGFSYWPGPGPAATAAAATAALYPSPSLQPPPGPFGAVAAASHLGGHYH
# Outline: (§1)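 The binding signal reported is, for every hexamer, its read frequency for a factor over its read frequency for the tag-only sample. Reads came from pools of yeast-expressed, GST-fused human transcription factors on glutathione beads, barcoded with DNA and mixed with that sample, which were incubated with 200 nmole of a random double-stranded 16-mer DNA library in Tris/NaCl/DTT/glycerol buffer at room temperature for 30 min. After washing, the pools were crosslinked with 0.1% formaldehyde, proximity-ligated with BsaI/T4 ligase for 1 h at 37 °C, PCR-amplified and sequenced on an Illumina NextSeq500.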
# ETV5 = ETV5 (Homo sapiens, UniProt P41161 1-510); details: protein: recombinant; tags: N-terminal GST; dsDNA, one strand shown
# Outline: as §1
# HSF1 = HSF1 (Homo sapiens, UniProt Q00613 1-529); details: protein: recombinant; tags: N-terminal GST; chain copies: 3; dsDNA, one strand shown
# Outline: as §1
# SPIC = target: T2, SPIC (Homo sapiens, UniProt Q8N5J4 1-248); details: protein: recombinant; tags: N-terminal GST; dsDNA, one strand shown
# T2 sequence: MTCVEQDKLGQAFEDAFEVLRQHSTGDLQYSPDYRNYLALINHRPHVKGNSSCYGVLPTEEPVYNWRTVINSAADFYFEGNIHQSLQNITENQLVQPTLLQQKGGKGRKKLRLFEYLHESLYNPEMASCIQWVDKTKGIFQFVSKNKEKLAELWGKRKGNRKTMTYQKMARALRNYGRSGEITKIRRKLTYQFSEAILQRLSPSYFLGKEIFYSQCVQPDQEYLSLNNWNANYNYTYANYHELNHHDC
# Outline: as §1
# ELF4 = ELF4 (Homo sapiens, UniProt Q99607 1-663); details: protein: recombinant; tags: N-terminal GST; dsDNA, one strand shown
# Outline: as §1
# ELK4 = target: T3, ELK4 (Homo sapiens, UniProt P28324-2 1-405); details: protein: recombinant; tags: N-terminal GST; dsDNA, one strand shown
# T3 sequence: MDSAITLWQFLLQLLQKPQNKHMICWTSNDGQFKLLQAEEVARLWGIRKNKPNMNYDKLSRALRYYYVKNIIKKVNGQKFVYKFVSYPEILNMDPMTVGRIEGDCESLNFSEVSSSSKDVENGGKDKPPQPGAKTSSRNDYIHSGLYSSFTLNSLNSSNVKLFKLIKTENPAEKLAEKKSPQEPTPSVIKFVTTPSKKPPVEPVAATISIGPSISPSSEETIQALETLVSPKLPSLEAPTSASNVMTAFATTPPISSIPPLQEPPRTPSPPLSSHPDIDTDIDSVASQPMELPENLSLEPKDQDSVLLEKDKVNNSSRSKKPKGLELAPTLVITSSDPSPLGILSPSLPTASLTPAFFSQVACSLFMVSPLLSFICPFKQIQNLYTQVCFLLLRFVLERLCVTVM
# Outline: as §1
# ETV2 = target: T4, ETV2 (Homo sapiens, UniProt O00321 1-342); details: protein: recombinant; tags: N-terminal GST; dsDNA, one strand shown
# T4 sequence: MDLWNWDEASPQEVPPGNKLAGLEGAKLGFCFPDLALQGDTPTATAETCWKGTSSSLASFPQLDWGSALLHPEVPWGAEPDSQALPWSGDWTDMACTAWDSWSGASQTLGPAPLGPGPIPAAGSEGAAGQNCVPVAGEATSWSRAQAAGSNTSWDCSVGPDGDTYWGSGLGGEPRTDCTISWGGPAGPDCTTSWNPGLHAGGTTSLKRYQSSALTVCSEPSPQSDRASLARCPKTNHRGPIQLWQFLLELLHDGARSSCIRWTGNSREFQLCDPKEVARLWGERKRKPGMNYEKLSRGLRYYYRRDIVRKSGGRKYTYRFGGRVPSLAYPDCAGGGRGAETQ
# Outline: as §1
# ELF3 = target: T5, ELF3 (Homo sapiens, UniProt P78545 1-371); details: protein: recombinant; tags: N-terminal GST; dsDNA, one strand shown
# T5 sequence: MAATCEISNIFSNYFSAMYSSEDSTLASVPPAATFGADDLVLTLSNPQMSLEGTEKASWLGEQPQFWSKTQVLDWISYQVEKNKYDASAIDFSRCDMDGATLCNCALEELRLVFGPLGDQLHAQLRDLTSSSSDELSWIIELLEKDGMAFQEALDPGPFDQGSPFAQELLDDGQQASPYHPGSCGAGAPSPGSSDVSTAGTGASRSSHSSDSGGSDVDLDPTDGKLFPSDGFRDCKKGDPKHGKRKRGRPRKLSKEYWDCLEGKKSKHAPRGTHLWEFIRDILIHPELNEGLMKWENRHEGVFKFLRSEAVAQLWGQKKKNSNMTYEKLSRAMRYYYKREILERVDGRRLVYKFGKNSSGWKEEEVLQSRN
# Outline: as §1
# ETV1 = ETV1 (Homo sapiens, UniProt P50549 1-477); details: protein: recombinant; tags: N-terminal GST; dsDNA, one strand shown
# Outline: as §1
# ERF = target: T6, ERF (Homo sapiens, UniProt P50548 1-548); details: protein: recombinant; tags: N-terminal GST; dsDNA, one strand shown
# T6 sequence: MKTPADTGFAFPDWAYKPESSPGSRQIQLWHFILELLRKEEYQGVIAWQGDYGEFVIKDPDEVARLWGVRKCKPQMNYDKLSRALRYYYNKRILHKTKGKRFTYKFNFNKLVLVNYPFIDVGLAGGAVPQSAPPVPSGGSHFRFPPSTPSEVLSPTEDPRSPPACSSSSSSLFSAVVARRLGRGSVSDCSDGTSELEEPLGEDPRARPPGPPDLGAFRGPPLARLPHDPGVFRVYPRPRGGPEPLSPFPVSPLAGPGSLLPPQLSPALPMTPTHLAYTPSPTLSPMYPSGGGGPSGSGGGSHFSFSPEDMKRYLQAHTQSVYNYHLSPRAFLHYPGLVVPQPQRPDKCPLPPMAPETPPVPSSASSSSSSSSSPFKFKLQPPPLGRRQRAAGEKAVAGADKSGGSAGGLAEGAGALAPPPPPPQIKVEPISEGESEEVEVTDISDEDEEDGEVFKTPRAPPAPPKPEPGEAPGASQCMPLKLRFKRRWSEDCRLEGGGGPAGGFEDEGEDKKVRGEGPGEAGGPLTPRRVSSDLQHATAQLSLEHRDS
# Outline: as §1
# ETV3L = target: T7, ETV3L (Homo sapiens, UniProt Q6ZN32 1-361); details: protein: recombinant; tags: N-terminal GST; dsDNA, one strand shown
# T7 sequence: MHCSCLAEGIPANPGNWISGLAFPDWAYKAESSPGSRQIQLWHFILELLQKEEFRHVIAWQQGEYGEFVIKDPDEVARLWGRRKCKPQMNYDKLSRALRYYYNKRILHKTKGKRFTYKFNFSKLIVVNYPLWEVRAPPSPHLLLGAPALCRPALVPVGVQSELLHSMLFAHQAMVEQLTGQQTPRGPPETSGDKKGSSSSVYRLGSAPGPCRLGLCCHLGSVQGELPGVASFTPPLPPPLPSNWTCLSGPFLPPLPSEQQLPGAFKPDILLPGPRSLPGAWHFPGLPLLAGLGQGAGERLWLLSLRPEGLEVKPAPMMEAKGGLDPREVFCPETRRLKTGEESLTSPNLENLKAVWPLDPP
# Outline: as §1
# ETS2 = target: T8, ETS2 (Homo sapiens, UniProt P15036 1-469); details: protein: recombinant; tags: N-terminal GST; dsDNA, one strand shown
# T8 sequence: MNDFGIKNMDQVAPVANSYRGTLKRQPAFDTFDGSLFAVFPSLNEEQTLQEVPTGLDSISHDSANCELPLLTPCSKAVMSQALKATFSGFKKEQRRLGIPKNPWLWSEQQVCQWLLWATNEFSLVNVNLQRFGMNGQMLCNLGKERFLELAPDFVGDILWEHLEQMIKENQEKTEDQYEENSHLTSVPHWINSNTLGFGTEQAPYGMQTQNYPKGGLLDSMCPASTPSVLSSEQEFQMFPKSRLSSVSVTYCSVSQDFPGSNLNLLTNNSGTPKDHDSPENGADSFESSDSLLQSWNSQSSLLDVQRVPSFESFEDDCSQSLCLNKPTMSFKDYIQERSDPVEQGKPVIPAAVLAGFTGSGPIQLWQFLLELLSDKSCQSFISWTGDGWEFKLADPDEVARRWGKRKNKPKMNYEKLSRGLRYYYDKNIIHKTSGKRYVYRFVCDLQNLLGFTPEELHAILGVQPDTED
# Outline: as §1
# SPDEF = target: T9, SPDEF (Homo sapiens, UniProt O95238 1-335); details: protein: recombinant; tags: N-terminal GST; dsDNA, one strand shown
# T9 sequence: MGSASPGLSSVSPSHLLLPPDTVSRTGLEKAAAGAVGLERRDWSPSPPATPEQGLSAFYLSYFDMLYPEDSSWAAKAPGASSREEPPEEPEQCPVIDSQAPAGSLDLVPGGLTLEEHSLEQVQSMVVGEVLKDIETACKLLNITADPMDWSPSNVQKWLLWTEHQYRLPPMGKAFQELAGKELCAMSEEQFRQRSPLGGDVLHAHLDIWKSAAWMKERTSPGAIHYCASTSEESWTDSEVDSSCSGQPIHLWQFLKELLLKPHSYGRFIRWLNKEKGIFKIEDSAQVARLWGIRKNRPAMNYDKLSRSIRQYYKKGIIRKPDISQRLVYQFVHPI
# Outline: as §1
# ETV7 = target: T10, ETV7 (Homo sapiens, UniProt Q9Y603 1-341); details: protein: recombinant; tags: N-terminal GST; dsDNA, one strand shown
# T10 sequence: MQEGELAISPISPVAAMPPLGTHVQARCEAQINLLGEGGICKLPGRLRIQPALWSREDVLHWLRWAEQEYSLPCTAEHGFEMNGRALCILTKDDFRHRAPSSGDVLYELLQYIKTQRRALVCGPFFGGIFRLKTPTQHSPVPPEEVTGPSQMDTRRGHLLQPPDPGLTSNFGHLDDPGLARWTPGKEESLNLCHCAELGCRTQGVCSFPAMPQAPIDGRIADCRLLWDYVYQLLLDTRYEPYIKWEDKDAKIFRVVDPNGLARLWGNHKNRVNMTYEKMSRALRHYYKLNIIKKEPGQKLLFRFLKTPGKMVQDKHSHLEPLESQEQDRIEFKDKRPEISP
# Outline: as §1
# ELF5 = target: T11, ELF5 (Homo sapiens, UniProt Q9UKW6-2 1-255); details: protein: recombinant; tags: N-terminal GST; dsDNA, one strand shown
# T11 sequence: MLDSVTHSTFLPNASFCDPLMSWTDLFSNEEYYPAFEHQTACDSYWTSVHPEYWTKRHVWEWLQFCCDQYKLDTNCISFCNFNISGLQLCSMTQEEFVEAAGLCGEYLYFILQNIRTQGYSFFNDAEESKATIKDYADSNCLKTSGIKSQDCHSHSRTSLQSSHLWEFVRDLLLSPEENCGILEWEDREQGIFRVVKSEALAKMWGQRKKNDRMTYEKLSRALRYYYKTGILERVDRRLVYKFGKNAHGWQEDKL
# Outline: as §1
# ETV3 = target: T12, ETV3 (Homo sapiens, UniProt P41162-2 1-143); details: protein: recombinant; tags: N-terminal GST; dsDNA, one strand shown
# T12 sequence: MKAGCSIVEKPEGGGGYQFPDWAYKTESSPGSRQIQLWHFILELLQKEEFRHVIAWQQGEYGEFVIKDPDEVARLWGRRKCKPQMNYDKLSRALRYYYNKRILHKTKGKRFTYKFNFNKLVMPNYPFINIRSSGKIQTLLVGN
# Outline: as §1
# ETV6 = ETV6 (Homo sapiens, UniProt P41212 1-452); details: protein: recombinant; tags: N-terminal GST; dsDNA, one strand shown
# Outline: as §1
# HSF1, sequence (Q00613 whole entry): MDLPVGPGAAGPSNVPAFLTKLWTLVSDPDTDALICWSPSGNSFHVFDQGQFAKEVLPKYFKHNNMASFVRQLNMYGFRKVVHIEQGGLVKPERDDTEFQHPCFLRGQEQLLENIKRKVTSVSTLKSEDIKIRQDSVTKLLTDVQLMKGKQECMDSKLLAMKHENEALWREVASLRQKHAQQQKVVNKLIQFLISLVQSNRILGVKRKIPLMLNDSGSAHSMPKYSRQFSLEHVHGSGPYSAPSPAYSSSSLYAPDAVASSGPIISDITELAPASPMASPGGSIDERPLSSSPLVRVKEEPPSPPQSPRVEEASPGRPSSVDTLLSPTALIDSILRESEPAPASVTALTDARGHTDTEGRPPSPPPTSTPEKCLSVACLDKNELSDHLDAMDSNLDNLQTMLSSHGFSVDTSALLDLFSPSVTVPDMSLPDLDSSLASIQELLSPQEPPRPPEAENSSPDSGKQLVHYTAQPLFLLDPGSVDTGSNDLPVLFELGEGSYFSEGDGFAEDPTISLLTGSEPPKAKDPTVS
# ETV6, sequence (P41212 whole entry): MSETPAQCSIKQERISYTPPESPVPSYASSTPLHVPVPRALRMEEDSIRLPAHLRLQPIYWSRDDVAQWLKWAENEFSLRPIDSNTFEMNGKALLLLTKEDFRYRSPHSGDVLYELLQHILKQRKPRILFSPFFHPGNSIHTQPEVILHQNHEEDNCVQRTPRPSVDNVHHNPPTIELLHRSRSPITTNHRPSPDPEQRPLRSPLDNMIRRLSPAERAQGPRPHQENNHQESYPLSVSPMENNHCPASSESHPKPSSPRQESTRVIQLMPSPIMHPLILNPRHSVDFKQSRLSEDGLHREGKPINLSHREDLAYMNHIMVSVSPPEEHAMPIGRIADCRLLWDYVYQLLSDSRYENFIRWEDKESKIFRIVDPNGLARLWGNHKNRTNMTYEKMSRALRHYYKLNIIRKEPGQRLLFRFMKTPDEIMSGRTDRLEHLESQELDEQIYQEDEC
# ETV5, sequence (P41161 whole entry): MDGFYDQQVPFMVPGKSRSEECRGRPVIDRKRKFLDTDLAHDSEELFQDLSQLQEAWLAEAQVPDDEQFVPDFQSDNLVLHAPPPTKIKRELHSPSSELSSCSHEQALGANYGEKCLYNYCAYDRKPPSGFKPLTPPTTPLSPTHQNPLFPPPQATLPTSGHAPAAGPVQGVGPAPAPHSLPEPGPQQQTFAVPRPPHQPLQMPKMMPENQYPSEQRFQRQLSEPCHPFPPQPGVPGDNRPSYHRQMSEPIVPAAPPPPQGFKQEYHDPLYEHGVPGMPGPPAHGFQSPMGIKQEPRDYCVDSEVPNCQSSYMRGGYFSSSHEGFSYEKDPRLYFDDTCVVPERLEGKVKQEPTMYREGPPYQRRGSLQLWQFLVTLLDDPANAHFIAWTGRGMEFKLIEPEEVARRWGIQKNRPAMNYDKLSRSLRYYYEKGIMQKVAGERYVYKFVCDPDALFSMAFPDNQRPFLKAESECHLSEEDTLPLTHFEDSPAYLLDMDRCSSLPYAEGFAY
# ELF4, sequence (Q99607 whole entry): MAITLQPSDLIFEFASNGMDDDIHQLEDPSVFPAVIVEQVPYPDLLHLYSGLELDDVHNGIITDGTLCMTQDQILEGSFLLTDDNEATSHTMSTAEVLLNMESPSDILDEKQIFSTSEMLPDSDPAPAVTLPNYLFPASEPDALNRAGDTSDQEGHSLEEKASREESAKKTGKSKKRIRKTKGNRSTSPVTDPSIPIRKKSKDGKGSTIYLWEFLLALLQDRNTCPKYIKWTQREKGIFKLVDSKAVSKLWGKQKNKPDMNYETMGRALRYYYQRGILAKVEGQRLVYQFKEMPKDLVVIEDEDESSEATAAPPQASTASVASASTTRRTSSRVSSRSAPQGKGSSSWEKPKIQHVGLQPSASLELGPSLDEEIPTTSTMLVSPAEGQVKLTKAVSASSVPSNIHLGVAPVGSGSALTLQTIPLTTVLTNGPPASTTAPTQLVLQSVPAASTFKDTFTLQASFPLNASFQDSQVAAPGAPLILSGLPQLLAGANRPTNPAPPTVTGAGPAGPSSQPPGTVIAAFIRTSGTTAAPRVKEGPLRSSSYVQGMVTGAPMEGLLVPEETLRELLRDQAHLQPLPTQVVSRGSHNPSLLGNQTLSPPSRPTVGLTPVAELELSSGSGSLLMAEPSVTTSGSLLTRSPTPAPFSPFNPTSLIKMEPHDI
# ETV1, sequence (P50549 whole entry): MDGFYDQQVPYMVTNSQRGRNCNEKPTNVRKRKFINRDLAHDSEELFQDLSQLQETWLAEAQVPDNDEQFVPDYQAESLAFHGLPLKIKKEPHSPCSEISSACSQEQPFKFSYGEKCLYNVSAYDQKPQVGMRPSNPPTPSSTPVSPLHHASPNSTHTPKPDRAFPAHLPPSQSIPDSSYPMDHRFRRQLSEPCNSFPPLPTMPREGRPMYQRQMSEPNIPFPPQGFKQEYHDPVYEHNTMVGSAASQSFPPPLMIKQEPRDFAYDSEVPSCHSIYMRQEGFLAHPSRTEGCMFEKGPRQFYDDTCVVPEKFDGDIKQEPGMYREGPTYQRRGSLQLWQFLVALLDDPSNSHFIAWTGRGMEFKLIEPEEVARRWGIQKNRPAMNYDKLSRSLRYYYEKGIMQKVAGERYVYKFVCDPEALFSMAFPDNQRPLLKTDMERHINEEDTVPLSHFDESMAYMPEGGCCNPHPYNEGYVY
sequence,measurement,setting,value
TGCCCG,binding signal,FEV,"1.27 fold enrichment (6-mer frequency, TF over GST control)"
same,binding signal,ETV5,"1.21 fold enrichment (6-mer frequency, TF over GST control)"
same,binding signal,HSF1,"1.01 fold enrichment (6-mer frequency, TF over GST control)"
same,binding signal,SPIC,"1.34 fold enrichment (6-mer frequency, TF over GST control)"
same,binding signal,ELF4,"1.21 fold enrichment (6-mer frequency, TF over GST control)"
same,binding signal,ELK4,"1.16 fold enrichment (6-mer frequency, TF over GST control)"
same,binding signal,ETV2,"1.26 fold enrichment (6-mer frequency, TF over GST control)"
same,binding signal,ELF3,"1.32 fold enrichment (6-mer frequency, TF over GST control)"
same,binding signal,ETV1,"1.21 fold enrichment (6-mer frequency, TF over GST control)"
same,binding signal,ERF,"1.13 fold enrichment (6-mer frequency, TF over GST control)"
same,binding signal,ETV3L,"1.16 fold enrichment (6-mer frequency, TF over GST control)"
same,binding signal,ETS2,"1.26 fold enrichment (6-mer frequency, TF over GST control)"
same,binding signal,SPDEF,"1.28 fold enrichment (6-mer frequency, TF over GST control)"
same,binding signal,ETV7,"1.34 fold enrichment (6-mer frequency, TF over GST control)"
same,binding signal,ELF5,"1.19 fold enrichment (6-mer frequency, TF over GST control)"
same,binding signal,ETV3,"1.24 fold enrichment (6-mer frequency, TF over GST control)"
same,binding signal,ETV6,"1.19 fold enrichment (6-mer frequency, TF over GST control)"
